Assay outcomes as filed in PubChem.
A selection: hits, their analogues and other compounds. The true share with any hit is near 1.3%.
RXFP1 ag = qHTS Assay for Agonists of the Relaxin Receptor RXFP1. Relaxin receptor 1 (Homo sapiens), Q9HBX9. HEK293T-RXFP1 cAMP TR-FRET, 30 min; response scale: percent of porcine relaxin response, buffer zero. Potency, µM (doses to about 57.5 µM), usual class: activators. 370,000 compounds, 0.3% hits. AID 2676, 2010; active = well fitted activation curve with a large enough effect; inconclusive = small, poorly fitted or top-dose-only effect; note: nearly all actives have a fitted effect of over 60% in size
Target sequence (Q9HBX9 whole entry, looked up): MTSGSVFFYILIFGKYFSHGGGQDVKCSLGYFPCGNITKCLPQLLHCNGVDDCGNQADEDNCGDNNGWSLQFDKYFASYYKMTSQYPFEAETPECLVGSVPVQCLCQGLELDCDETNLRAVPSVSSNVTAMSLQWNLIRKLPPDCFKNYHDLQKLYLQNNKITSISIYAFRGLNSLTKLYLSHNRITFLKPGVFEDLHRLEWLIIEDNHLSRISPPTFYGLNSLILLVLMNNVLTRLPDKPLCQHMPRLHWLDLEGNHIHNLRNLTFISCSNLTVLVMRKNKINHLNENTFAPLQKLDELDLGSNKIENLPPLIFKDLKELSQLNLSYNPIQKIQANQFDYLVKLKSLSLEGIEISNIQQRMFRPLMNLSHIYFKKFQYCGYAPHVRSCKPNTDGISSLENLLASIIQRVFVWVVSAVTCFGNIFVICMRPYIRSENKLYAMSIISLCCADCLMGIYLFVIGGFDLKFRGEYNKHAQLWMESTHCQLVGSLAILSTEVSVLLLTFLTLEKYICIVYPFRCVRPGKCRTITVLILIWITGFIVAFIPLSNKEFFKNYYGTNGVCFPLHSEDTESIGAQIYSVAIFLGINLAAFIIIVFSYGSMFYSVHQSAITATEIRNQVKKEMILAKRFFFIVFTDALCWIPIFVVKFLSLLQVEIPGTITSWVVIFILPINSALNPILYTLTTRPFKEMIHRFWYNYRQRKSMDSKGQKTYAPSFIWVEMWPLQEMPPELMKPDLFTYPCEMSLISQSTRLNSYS
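HEK293 cells stably expressing RXFP1, treated 30 min at 37C with compounds plus PDE4 inhibitor Ro 20174; cAMP measured by HTRF TR-FRET. Normalized to buffer and 29 nM porcine relaxin; EC50 by Hill fit.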
TSHR antagonist = Antagonists of the Thyroid Stimulating Hormone Receptor: HTS campaign. TSHR-expressing cells, TSH-stimulated cAMP HTRF, 2 h; stronger effect = lower value. 330,000 compounds, 0.2% hits. activity change, negative = inhibition, % at 11.5 µM;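 active = activity change below a set negative limit, meaning inhibition stronger than a set level, cut at about -70% in these data; inconclusive = activity change between two set negative limits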
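Read-out is FRET at 665 nm (cryptate excitation 337 nm) from a cryptate-tagged anti-cAMP antibody, competed by cell cAMP against cAMP-d2. Compounds are tested on freshly harvested TSHR cells challenged with 4nM TSH (EC80) for 2 hours at 37 deg C.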
gsp antag = qHTS for Antagonists of gsp, the Etiologic Mutation Responsible for Fibrous Dysplasia/McCune-Albright Syndrome: qHTS. gsp-mutant cells, cAMP HTRF, 30 min. Potency, µM (top dose mostly 76.9 µM), actives largely listed as inhibitors. 340,000 compounds, 0.4% hits. AID 624288, 2012; calls by dose curve; cell line not stated here;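 note: intracellular cAMP measured with PDE inhibitor Ro 20-1724 present during compound exposure; nearly all actives have a fitted effect of over 65% in size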
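HTRF cAMP read-out (cAMP-d2 plus anti-cAMP antibody-K in lysis buffer, 30 min RT). Before lysis, cells are exposed to compounds with […] for 30 min at 37C in DPBS containing Ca/Mg, BSA and Tween 20.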
pAkt inh = HTS Assay for Inhibitors of Akt Phophorylation: Primary Screen; 360,000 compounds, 0.32% hits; Neuro2A IGF-stimulated pAkt S473 HTRF, 20 min; stronger effect = lower value; AID 651550, 2012; activity change, % for hits at 50 µM; in the data active = activity change below about -80%; inconclusive = mostly about -51% to -80%
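Neuro2A cells in DMEM with 0.5% FBS, overnight at 37 deg C, given compound at single 50 µM final, then IGF (6 nM final) for 20 min at 37 deg C. Lysed; phospho-Akt Ser473 by HTRF after 24 h, 665/615 ratio.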
RXFP1 antag = qHTS Assay for Antagonists of the Relaxin Receptor RXFP1. 350,000 compounds, 0.59% hits. activity change, negative = inhibition, % at 57.5 µM. HEK293-RXFP1, relaxin-stimulated cAMP HTRF, 30 min; stronger effect = lower value;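 active = activity change of -60% or lower, but not beyond a set lower limit; inconclusive = change between -60% and -40%, or beyond the set limit; inactive = change above -40%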
gsp ag = qHTS for Agonist of gsp, the Etiologic Mutation Responsible for Fibrous Dysplasia/McCune-Albright Syndrome: qHTS | gsp mutant cells, cAMP HTRF, 30 min | Potency, µM (top dose mostly 76.9 µM), usual class: activators | 340,000 compounds, 0.13% hits; active = well fitted activation curve with a large enough effect; inconclusive = small, poorly fitted or top-dose-only effect, or another doubt; inactive = no such curve, though single readings can be large or run the other way; cell line not stated here;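 note: phosphodiesterase inhibitor Ro 20-1724 added with compounds to block cAMP breakdown; nearly all actives have a fitted effect of over 60% in size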
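Cells stably selected in G418 were plated at 2000/well, grown 16-24 hr, then given compounds in DMSO with the PDE inhibitor […] (300 uM solution added) for 30 min at 37C; cAMP was read by HTRF.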
Hits are given with their value; i = inactive; ? = inconclusive; nt = no result shown; [ ] = another dose, or the depositor's remark.

SMILES	RXFP1 ag	TSHR antagonist	gsp antag	pAkt inh	RXFP1 antag	gsp ag
O=C(c1ccccc1)C(CN1CCCCC1)c1ccccc1 (stereo unspecified)	nt	nt	i	i	-82.0	i
O=C(NCc1ccccn1)c1ccc(Cn2c(=S)[nH]c3ccc(Br)cc3c2=O)cc1	i	i	?	i	i	i[15.4 µM]
C=C(C)C(=O)Oc1ccc(N=Nc2ccc(C)cc2)ccc1=O	nt	nt	i	i	-70	i[15.4 µM]
CN(C)S(=O)(=O)c1cccc(NC(=S)N/N=C/c2cc(Br)ccc2O)c1	i	i	50µM	i	-84	i[15.4 µM]
Cc1cc2cc(C)c(NCCNC(=O)c3ccccc3)nc2cc1C	i	i	i	i	i	i
O=C(COC(=O)c1ccco1)Nc1nc2c(F)c(F)c(F)cc2s1	i	i	i	i	i	i
COc1ccc(-c2c(-c3ccc(OC)c(C)c3O)n[nH]c2C)cc1	i	i	?	i	i	i
CCOC(=O)Cc1c(C)c2c(C)nn(-c3ccccc3)c2oc1=O	i	i	i	-103%	i	i
CCCS(=O)(=O)Nc1cc(-c2cn3cccc(C)c3n2)ccc1C	i	nt	nt	nt	nt	nt
CCCCNC(=O)C1(C)CCCCN1C(=O)c1oc2ccccc2c1C (stereo unspecified)	nt	nt	nt	i	nt	nt
CCN(CC)CCNC(=O)c1cc2c(-c3ccc(Cl)cc3)nn(C)c2s1	i	i	i	i	nt	?
CCC1C(=NO)C(CC)C(c2ccccc2)NC1c1ccccc1 (stereo unspecified)	i	i	?	i	-74	i[15.4 µM]
CCn1c(SCc2ccc(F)cc2)nnc1C1CCN(S(=O)(=O)c2ccc(OC)cc2)CC1	i	i	i	i	i	i
COc1ccc(-c2nnc(NC(=O)c3ccc4c(c3)OCCO4)o2)cc1	i	-94.9	i	i	i	i
O=[N+]([O-])c1ccc(C=NNC(=S)NN=Cc2ccc([N+](=O)[O-])cc2)cc1	nt	nt	i	i	-62	i
CSc1cc(/C=N/O)c(SC)s1	i	i	i	-116%	i	i
Cc1csc(NC(=O)NCC2CCCC(CNC(=O)Nc3nc(C)cs3)C2)n1 (stereo unspecified)	i	i	i	i	i	i
O=C(NC(NC(=S)Nc1ccccc1Cl)C(Cl)(Cl)Cl)c1cccc(Cl)c1 (stereo unspecified)	i	i	?	i	i	i
O=C(Nc1ccc(N2CCCC2)cc1)c1ccccc1F	i	i	i	-85%	i	i
Cc1cccc(N2CCN(C(=O)c3cccn3-c3nnc(N4CCCCC4)s3)CC2)c1C	i	nt	nt	nt	-68	nt
O=C(NNC(=O)c1ccccc1C(F)(F)F)c1csc(N2CCOCC2)n1	i	i	i	i	i	i
O=S(=O)(Nc1nc2ccccc2nc1Nc1ccc2c(c1)OCO2)c1ccccc1	i	i	i	i	nt	i
CCOc1ccc(S(=O)(=O)N(C)c2ccc(OCC(=O)Nc3ccccc3F)cc2)cc1	i	i	i	i	i	i[15.4 µM]
O=C(Nc1ccc(N2CCCCC2)cc1)c1cncc(Br)c1	i	i	i	i	i	i
O=C(c1ccncc1)N1CCN(C2CCCCC2)CC1	i	i	i	i	i	i[15.4 µM]
SMILES	RXFP1 ag	TSHR antagonist	gsp antag	pAkt inh	RXFP1 antag	gsp ag
Cc1ccc(C2=NOC(=O)/C2=C\C=C\c2ccccc2)cc1	i	i	i	i	-108	i[15.4 µM]
O=C(Nc1ccc(N2CCCCC2)cc1)c1ccc(F)cc1F	i	i	i	i	i	i[15.4 µM]
Cc1cc2ccc3ccccc3c2cc1CN(C)C	i	i	i	i	-107.1	i[15.4 µM]
CCCNS(=O)(=O)c1ccc(OCC(=O)Nc2ccccc2F)cc1	i	i	i	-102%	i	i
Cn1cc(C(=O)[C@@H]2CCc3nc[nH]c3C2)c2ccccc21	nt	nt	nt	nt	i	nt
O=C1c2cccnc2C(=O)N1Cc1ccc(S(=O)(=O)N2CCN(c3ccc(Cl)cc3)CC2)cc1	i	-134.8	i	i	i	i
Cc1cc(C)cc(C(=O)NCC(=O)N2CCC3(CC2)NCCc2[nH]cnc23)c1	i	i	i	i	i	i
Cc1cc(C)c(NC(=O)/C(=C/c2ccco2)c2ccccc2)c(C)c1	i	i	39.8µM	i	i	i
Cc1nn(-c2ccccc2)c(N2CCCC2)c1/C=N/NC(=O)c1ccccc1O	i	i	?	i	i	i
CN(CCC(=O)Nc1ccc(Cl)cc1)Cc1ccccc1	i	i	i	i	i	i
COc1ccc(Br)cc1-c1nc(CCl)cs1	18µM	i	i	i	i	?
Cc1ccc(OCC(=O)NNC(=O)Cc2ccc(S(=O)(=O)N3CCOCC3)s2)cc1	i	i	i	i	i	?
C/C(=N\Nc1cc(C)nc(-c2ccccc2O)n1)c1ccccc1O	i	i	45µM	i	i	i
Cc1ccc2[nH]c(CCN(C)C)c(CN3CCOCC3)c2c1	i	i	i	i	i	i
Brc1cc2c(cc1Br)OCCOCCOCCOCCO2	i	i	i	i	i	i[15.4 µM]
Cc1ccc(C)c(N2CCN(S(=O)(=O)c3ccc4c(c3)NC(=O)CS4)CC2)c1	i	i	i	i	i	i
CN1CCN(NC(=O)Nc2cc(Cl)cc(Cl)c2)CC1	i	i	i	i	i	i
CCOc1ccc(NC(=O)Cn2nc(-c3ccccc3Cl)n(CC)c2=S)cc1	i	i	i	i	i	?
CCn1ccc(C(=O)Nc2ccccc2Cl)n1	i	i	50µM	i	i	i
Nc1cc(C(F)(F)F)ccc1S	nt	nt	nt	nt	i	nt
O=C(COC(=O)c1ccc(NS(=O)(=O)c2cccs2)cc1)Nc1nc2c(F)c(F)c(F)cc2s1	i	i	i	i	-62	i[15.4 µM]
CN1CCN(NC(=O)c2cccc(C(F)(F)F)c2)CC1	i	i	i	i	i	i[15.4 µM]
Oc1cccc2[nH]ccc12	nt	nt	nt	nt	i	nt
Cc1cn([C@H]2C[C@H](F)[C@@H](CO)O2)c(=O)[nH]c1=O	nt	nt	nt	nt	i	nt
Oc1ccc(C=NNC(=S)Nc2ccc(F)cc2)c(O)c1	nt	nt	i	i	-64.4	?
COC(=O)c1cccc(Nc2cc(C)nc(-c3ccccc3O)n2)c1	i	i	?	i	i	i
CN(C)S(=O)(=O)c1cccc(NC(=S)N/N=C/c2cccc(O)c2)c1	i	i	i	i	i	i
COC(=O)c1ccc(Nc2cc(C)nc(-c3ccccc3O)n2)cc1	i	i	i	-86%	i	?
CC(CC1c2ccccc2CCc2ccccc21)CN(C)C (stereo unspecified)	nt	nt	nt	nt	i	nt
